HCV inhibitor: inhibitors of hepatitis C virus infection; AID 651820; 340,000 tested, 3.4% active; Potency, µM (doses to about 41.8 µM), without a hit: at the top dose activity change, negative = inhibition, hits mostly inhibitors; Huh7.5.1 HCVcc-Cre infection, luciferase reporter, 44 h
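Antiviral activity was scored by luciferase reporter output from cells infected with HCVcc-Cre (~0.5 moi) in presence of compound, 44 h infection period, cells seeded 1,000/well 4 h prior.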
FMDV antiviral: blocks foot and mouth disease virus | 410,000 tested, 1.2% active | Potency, µM (top dose mostly 57.9 µM), inactives show at the highest dose activity change, negative = inhibition, usual class: inhibitors | FMDV antiviral cell-based qHTS; calls by dose curve; tested in HEK293T cells; also: read-out not given here; nearly all actives have a fitted effect of over 45% in size
Lassa entry inh: blocks Lassa virus binding to or entry into cells | 300,000 tested, 1.2% active | Potency, µM (doses to about 37.9 µM), without a hit: top-dose activity change, negative = inhibition, actives largely listed as inhibitors | AID 540256 | Lassa virus pseudotype entry inhibition, cell reporter; calls by dose curve; tested in HEK293 cells; also: nearly all actives have a fitted effect of over 50% in size
Marburg entry inh: inhibitors of Marburg virus binding or cell entry | Marburg virus pseudotyped entry inhibition, cell reporter | Potency, µM (titrated, usually from 37.8 µM), for the others: at the top dose activity change, negative = inhibition, usual class: inhibitors | 300,000 tested, 1.8% active | AID 540276; calls by dose curve; tested in HEK293 cells
Sm TGR inh: S. mansoni TGR enzyme inhibition | purified TGR, DTNB reduction, TNB absorbance 405 nm | Potency, µM (titrated, usually from 114 µM), inactives show top-dose activity change, negative = inhibition, most hits filed as inhibitors | 360,000 tested, 3% active; also: nearly all actives have a fitted effect of over 60% in size
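First, TGR (20 nM dispensed) and NADPH were mixed with compound. Second, a 15 min room-temperature incubation followed. Third, further NADPH and then DTNB were added to start the reaction. Finally, TNB absorbance was monitored kinetically.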
RE007 growth inh: less growth of the S. pombe RE007 Vpr strain; AID 651644; 360,000 tested, 0.21% active; Potency, µM (series often up to 92.2 µM), for inactives: at the top dose activity change, negative = less growth, actives largely listed as inhibitors; S. pombe RE007 Vpr strain, BacTiter-Glo ATP luminescence, 24 h; active = well fitted falling curve with a large enough effect; inconclusive = small, poorly fitted or top-dose-only effect; inactive = no such curve, though single readings can be large or run the other way; also: nearly all actives have a fitted effect of over 50% in size
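Fission yeast strain RE007, carrying one chromosomally integrated HIV-1 vpr copy, was seeded at OD 0.01 in PMG+AL medium with 23 nL pinned compound. After 24 h at 30 °C and 99% humidity, viability was read by BacTiter-Glo luminescence.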
Starred values were filed as active, the others as inactive; u = inconclusive; x = no result given; [ ] = remark or other dose. A selection: hits, their analogues and other compounds. The true share with any hit is near 7.2%. Unless noted, calls follow the shape of the dose curve; as a rule, active = well fitted curve in the direction sought with a large enough effect; inconclusive = small, poorly fitted or top-dose-only effect, or another doubt; inactive = no such curve, though single readings can be large; an effect the other way counts as inactive or inconclusive. % is scaled to controls: 0 for no effect and ±100 for the full control effect; potency is read from the fitted curve at half-maximal effect.

SMILES	HCV inhibitor	FMDV antiviral	Lassa entry inh	Marburg entry inh	Sm TGR inh	RE007 growth inh
CCN(CCCNC(=O)CN1N=C(c2ccccc2)CCC1=O)c1ccccc1	x	-8%	-4%[46.1 µM]	x	-11%	x
COC(=O)[C@H]1[C@@H](c2ccccc2)NC(=O)N(CCc2cc(OC)c(OC)c(OC)c2)[C@@H]1C	x	x	x	-24%[14.2 µM]	x	x
O=C(Nc1ccc(Cl)cn1)C1CCN(S(=O)(=O)c2cccs2)CC1	11µM*	u	x	x	1%	-3%
COc1ccc(NC(=O)CN(C)CC(=O)Nc2cccc(F)c2)cc1Cl	-30%	-16%	u	u	-3%	16%
CCOC(=O)c1ccccc1Nc1cc(C)nc2nc(-c3ccco3)nn12	x	0%	u	x	18µM*	x
COCCNC(=O)c1cc(S(=O)(=O)N2CCC3(CC2)OCCO3)ccc1F	x	-16%	x	x	x	11%
O=C(/C=C/c1ccco1)N1CCCC(c2ccccc2)C1 (configuration not stated)	6%	-24%	x	x	x	2%
CCn1c(=O)c2cc(C(=O)NCCN(C)C)sc2c2ccccc21	10µM*	-3%	u	7.1µM*	u	-3%
Cc1c(C(c2ccc(C(=O)O)cc2)c2c(C)n(C)n(-c3ccccc3)c2=O)c(=O)n(-c2ccccc2)n1C	3.5µM*	16%	u	-13%	0%	10%
CCCCOc1ccccc1C1CC(=O)Nc2cc(C)c(C)cc21 (configuration not stated)	x	u	-17%[46.1 µM]	x	2%	x
Cc1ccc(Cn2c(CNS(=O)(=O)c3c(C)cc(C)cc3C)nc3cccnc32)cc1	x	55%	5%[46.1 µM]	x	0%	x
COc1ccc(/C=C/C(=O)CC(O)(c2ccccc2)C(F)(F)F)cc1 (configuration not stated)	-12%	35µM*	u	u	-32%	-23%
Cc1cc(N2CCN(c3ccc(C(F)(F)F)cc3[N+](=O)[O-])CC2)c2ccccc2n1	10µM*	u	x	x	20%	1%
CCNc1ncc2nc(-c3cc(F)cc(F)c3)c(=O)n(C)c2n1	x	7%	x	x	x	x
CN(C)c1ccc(C(C(=O)NCC2CCCO2)N(C(=O)c2snc(C(N)=O)c2N)c2ccccc2)cc1 (configuration not stated)	-1%	-14%	24%[46.1 µM]	u	1%	-1%
O=C(c1ccco1)C(O)c1ccco1 (configuration not stated)	-3%	-4%	x	x	20µM*	x
COc1ccccc1N1CCN(Cc2ccc(F)cc2)CC1	-22%	-4%	u	u	-18%	-11%
Cc1cc(C)c(Cn2cnc(-c3ccc([N+](=O)[O-])cc3)c2)c(C)c1	11µM*	x	-16%	u	3%	11%
CC1(C)CC(NC(=O)c2ccc(-c3ccc([N+](=O)[O-])cc3)o2)CC(C)(C)N1	-6%	-15%	u	-22%[46.1 µM]	40µM*	2%
CCC1(C2CCN(Cc3cccc4ccccc34)CC2)NC(=O)N(Cc2ccc3c(c2)OCO3)C1=O (configuration not stated)	x	-2%	x	x	x	x
CCN(CC)S(=O)(=O)c1ccc2c(c1)N(CC(=O)NCCCN1CCN(c3cc(Cl)ccc3C)CC1)C(=O)CO2	x	u	u	13µM*	5%	x
COc1cc(Br)cc(/C=N/NC(=O)Cc2ccccc2)c1O	13µM*	37%	13µM*	-18%	x	4%
O=C(NC1CC1)C1=C[C@H](C2CCCCC2)C[C@H](OCc2ccc(CO)cc2)O1	2%	3%	x	x	-5%	17%
Cc1cnc(Nc2nc3ccccc3o2)nc1C(=O)Nc1cccc(C(F)(F)F)c1	6.3µM*	3%	0%	-21%	-31%	18%
Cc1ccc(NC(=O)CN2C(=O)NC(Cc3c[nH]c4ccccc34)C2=O)cc1S(=O)(=O)N1CCCCC1 (configuration not stated)	11µM*	u	-5%	u	-12%	-12%
SMILES	HCV inhibitor	FMDV antiviral	Lassa entry inh	Marburg entry inh	Sm TGR inh	RE007 growth inh
CCOC(=O)[C@]12CCCC=C1N(Cc1ccco1)C(=O)[C@H](CC(=O)NCCCN1CCCC1=O)C2	x	-11%	x	x	x	6%
c1ccc(C2[C@H]3CN(CC4CCCCC4)[C@H](c4ccccc4)C34CC2(c2cccnc2)C4)cc1 (some centres not stated)	1%	-5%	x	x	45µM*	-8%
COc1ccc(Br)cc1/C=N/Nc1cccc(C(=O)O)c1	18%	36%	20%	19%	-2%	4%
CC(=O)Oc1ccc(C(=O)[C@H]2[C@H]3C(=O)N(c4ccc5ccccc5c4)C(=O)[C@H]3[C@@H]3C=CC=NN32)cc1	3%	-2%	17%	1%	-1%	7%
OC[C@@H]1O[C@@H](n2cnc3c(NC4CCCC4)ncnc32)[C@H](O)[C@H]1O	x	-19%	x	20%	x	x
COC(=O)C1=C(C)N(Cc2ccccc2)C(=NCC2CC2)NC1c1ccc(Br)cc1 (configuration not stated)	x	x	x	-10%[14.2 µM]	x	x
Cc1ccccc1-n1c(-c2ccco2)n[nH]c1=S	25%	-12%	11%	u	2%	-14%
CCOC(=O)C1=C(C)Nc2ccccc2N/C1=N\S(=O)(=O)c1ccc(Cl)cc1	8%	u	x	x	5%	-2%
Cc1ccc(C)c(N2CCN(C(=O)CCCOc3cc(=O)n(C)c4ccccc34)CC2)c1	10µM*	25µM*	u	u	2%	9%
CC1CCN(C(C)C(=O)Nc2cc(S(=O)(=O)N3CCCCC3)ccc2Cl)CC1 (configuration not stated)	16µM*	-26%	-3%	16%	-4%	1%
Cc1cc(Nc2ccccc2)n(-c2nc3ccccc3[nH]2)n1	5µM*	-6%	u	u	2%	35µM*
COc1ccc(CNC(=O)CSc2c3c(nc4ccc(Cl)cc24)CCCC3)cc1	x	u	4%[46.1 µM]	21%[46.1 µM]	-2%	x
O=C1CC(c2ccco2)Sc2nc3ccccc3n21 (configuration not stated)	9%	42%	7%	u	50µM*	u
O=C(COC(=O)c1ccc(NS(=O)(=O)c2cccs2)cc1)NCc1ccco1	9%	-13%	x	x	11µM*	12%
COc1ccccc1N(Cc1ccccc1)S(=O)(=O)c1cccc(C(=O)Nc2cccc(C)n2)c1	10µM*	-3%	x	x	-7%	4%
